Sampled rows, rich in hits. Any-hit rate of the full collection: about 2.7%.
INS-1E GSIS act = GLuc luminescence reporter in INS-1E cells, primary screen for activators of glucose-dependent secretion of insulin | INS-1E GLuc reporter insulin secretion, 2-3 h | AID 743287 | activation, % at 16.6 µM | 370,000 compounds, 0.61% hits;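 active = lowest replicate activation of at least 40%, so every replicate reaches that level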;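 note: 0% = median of neutral control wells and 100% = median of IBMX positive control wells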
PGC1a acetyl inh = PGC1a acetylation modulation, inhibitor mode; 350,000 compounds, 0.17% hits; U2OS PGC1a acetylation, AlphaScreen anti-acetyl-lysine; with virally co-expressed GCN5 acetyltransferase; inhibition, % at 15.6 µM;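 active = every replicate shows inhibition of at least 40%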;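 note: 0% = neutral control wells and 100% = positive control wells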
Env fusion inh = blocks HIV Env-driven cell-cell fusion; HeLa-JRFL Env/CEM21 cell fusion, luciferase; inhibition, % at 12.3 µM; 360,000 compounds, 1.1% hits; AID 651610;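 active = mean replicate inhibition score of at least 50 and every replicate individually at or above 50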;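 note: 0% = plate neutral controls and 100% = maraviroc near 300 nM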
PAX8 reporter = lowers PAX8-driven luciferase in RMG-I cells. inhibition, % at 12.6 µM. 360,000 compounds, 1.2% hits. RMG-I TPO-luciferase reporter, SteadyGlo, 24 h. AID 652154;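 active = mean replicate inhibition at least 60% with every replicate also reaching 60%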;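 note: luciferase light reporting Pax8 driven TPO promoter activity; plate controls were median of neutral control wells for no effect and mitoxantrone controls for full effect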
F508del corr = CFTR F508del correction in bronchial cells. CFBE cells, YFP halide quenching; stimulated with forskolin plus potentiator P3; % fluorescence drop versus neutral controls. activity (quench increase), % at 7.58 µM. 350,000 compounds, 0.36% hits;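 active = mean added fluorescence quench of at least 8% versus neutral control, with both replicates also reaching 8%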;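 note: cells transiently co-express mutant CFTR-F508del with the halide-sensitive YFP; corrector assay measuring rescue of mutant channel to the surface after 24 h compound exposure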
EWS-Fli block = blocks EWS/Fli oncoprotein-driven transcription. inhibition, % at 12.6 µM. 350,000 compounds, 0.67% hits. A673 NR0B1-luciferase reporter, viability-normalised;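 active = mean inhibition of at least 50% after viability correction, with every replicate also passing that limit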;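 note: firefly luciferase signal divided by Alamar Blue viability fluorescence both relative to DMSO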
An asterisk follows results filed as active; i = inactive; . = not tested or not shown; ! = a repeat was not active; [ ] = another dose, or the depositor's remark.

SMILES | INS-1E GSIS act | PGC1a acetyl inh | Env fusion inh | PAX8 reporter | F508del corr | EWS-Fli block
O=C(C[C@@H]1CC[C@H](NC(=O)CN2CCOCC2)[C@H](CO)O1)NC1CCCCC1 | 10 | 1 | -31[16.7 µM] | -11 | 0 | 0
CS(=O)(=O)c1ccc(C(=O)NCCN2C(=O)S/C(=C\c3cccnc3)C2=O)cc1[N+](=O)[O-] | 29 | . | -26 | 30 | -9 | 64*
Nc1nc(Sc2ccc([N+](=O)[O-])c3nonc23)c2[nH]cnc2n1 | . | 2 | -141 | 97* | -7 | 27
Cc1cc(N2CCCC2)ccc1NC(=O)COc1cccc(C(F)(F)F)c1 | 23 | . | 59* | 17 | 1 | 12
CC(C)CC#Cc1ccc([C@H]2[C@@H](CO)N3C(=O)CN(C(=O)CN4CCOCC4)C[C@@H]23)cc1 | 12 | -1 | . | . | -1 | 0
Cc1ccc(S(=O)(=O)N[C@H]2CC[C@@H](CCn3cc(C4CCCC4)nn3)O[C@H]2CO)cc1 | -6 | 5 | . | . | 4 | -3
CC[C@]1(C(=O)OC)[C@H]2C(=O)N(Cc3ccccc3)C(=O)[C@H]2[C@H]2CN=C(SCC3CC3)N21 | -17 | 5 | 81* | -5 | -2 | -6
CC(C)NC(=O)Nc1ccc2c(c1)CC(=O)N([C@@H](C)CO)C[C@@H](C)[C@@H](CN(C)S(C)(=O)=O)O2 | 11 | -4 | 4[16.7 µM] | -7 | -2 | 0
O=C(C[C@@H]1C=C[C@H](NC(=O)c2ccccc2)[C@@H](CO)O1)NCc1ccc(Oc2ccccc2)cc1 | 3 | -16 | 4[16.7 µM] | -22 | 1 | 1
COc1ccccc1-c1cc(NC=O)c2ncc(-c3ccc(F)cc3)n2c1 | -14 | . | 17 | 20 | 2 | 8
CCSc1nc2ccccc2n1C(=O)/C=C/c1ccc(OC)c(OC)c1 | 1 | 1 | i | 64* | . | .
O=C(CN1C(=O)c2ccccc2S1(=O)=O)Nc1ncc(Cl)cc1Cl | 21 | 13 | . | 39 | -1 | 58*
O=C(C1=C[C@@H](c2ccccc2)C[C@@H](OCc2ccc(CO)cc2)O1)N1CCN(Cc2ccc3c(c2)OCO3)CC1 | -2 | -4 | -19[16.7 µM] | 27 | 8.8*! | 28
COc1cc(-c2cnc3c(NC=O)cc(-c4ccc(C)cc4)cn23)cc(OC)c1OC | 4 | -89 | -151 | 90* | 4 | 44
C[C@H](CO)N1C[C@H](C)[C@@H](CN(C)S(=O)(=O)c2ccc(F)cc2)OCCCC[C@H](C)Oc2ccc(NS(=O)(=O)c3cn(C)cn3)cc2C1=O | 20 | -5 | -25[16.7 µM] | 7 | -1 | 7
C/C=C/c1ccc([C@@H]2[C@@H](CO)N3C(=O)CN(C(=O)Nc4ccc(F)cc4)C[C@H]23)cc1 | -14 | -1 | . | 1 | 1 | 0
COc1cc(OC)c(OC)cc1/C=N/n1c(C)nc2ccccc2c1=O | 43* | -26 | 3 | -10 | 4 | -7
COC(=O)C[C@@H]1CC[C@@H]2[C@@H](COc3ccc(NC(=O)Nc4cc(C)cc(C)c4)cc3C(=O)N2C)O1 | -13 | . | 6[16.7 µM] | 29 | . | 44
CC(=O)c1cccc(NC(=O)CCC(=O)Oc2ccc(C)cc2)c1 | 222* | 7 | 6 | 11 | -2 | -1
CC(C)NC(=O)Nc1ccc2c(c1)C(=O)N([C@H](C)CO)C[C@@H](C)[C@@H](CN(C)C(=O)Nc1ccc(F)cc1)O2 | 9 | 9 | 4[16.7 µM] | -10 | 3 | -17
Cc1nc2ccc(NS(=O)(=O)c3ccc(C)c(C)c3)cc2s1 | . | -8 | 71* | 24 | . | .
N#C[C@@H]1[C@H](c2ccc(C#CC3CCCCC3)cc2)[C@H](CO)N1C(=O)c1cccc(F)c1 | 5 | -15 | 16[16.7 µM] | 8 | 4 | 0
CC(=O)Oc1ccc(/C=C2/Oc3ccccc3C2=O)cc1 | 9 | 2 | -6 | 0 | 1 | -7
O=C(N[C@H]1CC[C@@H](CCn2cc(C3(O)CCCC3)nn2)O[C@H]1CO)C1CCC1 | -4 | -2 | 4[16.7 µM] | 5 | -3 | -9
C[C@H]1CN([C@@H](C)CO)S(=O)(=O)c2ccc(C#CC3CCCC3)cc2O[C@H]1CN(C)Cc1cccnc1 | -10 | -17 | 25[16.7 µM] | 14 | 4 | -11
SMILES | INS-1E GSIS act | PGC1a acetyl inh | Env fusion inh | PAX8 reporter | F508del corr | EWS-Fli block
Cc1nn(Cc2c(F)c(F)c(F)c(F)c2F)c(C)c1NC(=O)c1ccc(COc2ccc(Cl)cc2Cl)o1 | -43 | . | 68* | 41 | . | .
CC1CCCC(C)N1CCCNC(=O)c1nn(C)c2c1CSc1ccccc1-2 (stereo not given) | 2 | 7 | 80* | 27 | 2 | 5
C[C@H](CO)N1C[C@H](C)[C@H](CN(C)C(=O)Cc2ccccc2)OCCCC[C@H](C)Oc2ccc(NS(=O)(=O)c3cn(C)cn3)cc2C1=O | -6 | -2 | 16[16.7 µM] | 3 | -1 | -12
Cc1ccc(-c2nc(C#N)c(NCC3CCCO3)o2)cc1 (stereo not given) | 40* | -2 | -26 | -91 | -1 | -73
CCC(=O)N(C)C[C@@H]1Oc2cc(C#CC(C)(C)O)ccc2S(=O)(=O)N([C@H](C)CO)C[C@H]1C | 19 | -12 | -13[16.7 µM] | . | -4 | 2
O=C(c1ccccc1[N+](=O)[O-])n1cnc2ccccc21 | -4 | 7 | 11 | -21 | 0 | 6
O=C(O)C[C@@H]1CC[C@@H](NC(=O)c2ccccc2F)[C@@H](CO)O1 | 2 | -3 | 11[16.7 µM] | -2 | 1 | -3
Cc1cc(C(=O)Nc2ccc3c(c2)C(=O)N(C)[C@H]2CC[C@@H](CC(=O)NCc4ccc(-c5ccccc5)cc4)O[C@@H]2CO3)no1 | -6 | . | 12[16.7 µM] | 65* | . | 14
CC(C)(C)c1ccc(/C=C/C(=O)c2ccc(NC3=NCCCS3)cc2)cc1 | 1 | . | -8 | 36 | 8.3* | 18
CC(C)(C)c1nc2ccc(Cl)cn2c1CC1CCCCC1 | 53* | -6 | 2 | -2 | 1 | 5
Cc1cc(C)c(OCC(=O)OCC(=O)N(C)C2CCS(=O)(=O)C2)c(C)c1 (stereo not given) | 41* | . | -24 | 1 | -4 | 3
O=S(=O)(c1ccccc1)N1CC2(C1)[C@H](c1ccccc1)[C@H](CO)N2CCC(F)(F)F | -11 | 13 | . | 5 | 0 | 0
O=C(N[C@H]1CC[C@@H](CC(=O)N2CCN(c3ccccc3)CC2)O[C@@H]1CO)c1ccccc1 | 7 | -2 | 20[16.7 µM] | -32 | -3 | 6
CC[C@@]12C(=O)N(c3cccc(Cl)c3)C(=O)N1[C@H](c1ccc(Br)cc1)[C@@H]1C(=O)N(C(C)(C)C)C(=O)[C@@H]12 | -1 | -17 | 84* | -11 | -2 | -1
Cc1cc(C)c2nc(N(CCCN(C)C)C(=O)c3ccc4c(c3)CCCC4)sc2c1 | 40* | . | -16 | 20 | 4 | 7
COc1ccc(-c2ccc3c(c2)[C@@H]2[C@@H](CCN2S(=O)(=O)c2ccc(F)cc2)[C@H](CO)N3C)cc1 | -13 | -6 | . | 62* | 3 | 3

Compound activity deposited in PubChem BioAssay by Broad Institute.
